High-throughput results (PubChem BioAssay)
TIM10 inh = growth inhibitors of isogenic TIM10 control yeast, primary screen, counter-screen for tim10-1 yeast inhibitor project, luminescence, uHTS | inhibition, % at 10 µM | 330,000 compounds, 1.4% hits | S. cerevisiae TIM10 strain growth, BacTiter-Glo luminescence, 24 h;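 active = inhibition of 40% or more at the single tested concentration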;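 also: wild-type TIM10 isogenic control strain grown at permissive 25 °C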
SKKanGAS inh = S. pyogenes SKKanGAS growth inhibitors in kanamycin, primary screen, streptokinase expression inhibitor project, SKKanGAS strain, BacTiter-Glo luminescence; 6 h; inhibition, % at 7.5 µM; 300,000 compounds, 1.3% hits; AID 1662, 2009;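 active = mean replicate score, as percent of positive control median, at least 50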;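 also: strain carries kanamycin resistance gene driven by streptokinase promoter and grows in 40 µg/ml kanamycin; loss of luminescence reflects streptokinase promoter inhibition or plain growth inhibition; 0% = median of DMSO wells and 100% = positive control at its reference dose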
tim10-1 inh = growth inhibitors of tim10-1 mutant yeast, primary screen, luminescence, uHTS | inhibition, % at 20 µM | S. cerevisiae tim10-1 ts strain growth, BacTiter-Glo, 24 h | 330,000 compounds, 2.2% hits | AID 463190, 2010;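 active = inhibition of at least 40%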;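 also: mutant grown at 25 °C; 0% = DMSO wells with yeast and 100% = wells holding no yeast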
tim23-1 inh = growth inhibitors of tim23-1 mutant yeast, primary screen, luminescence, uHTS | inhibition, % at 20 µM | 330,000 compounds, 1.3% hits | S. cerevisiae tim23-1 growth, BacTiter-Glo luminescence, 24 h;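 active = growth inhibition of the mutant yeast at or above 50%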;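 also: temperature-sensitive mutant grown at 25 °C; plate controls were DMSO-treated mutant yeast for no effect and medium wells lacking yeast for full effect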
NLRP3 yeast inh = NALP3 inflammasome inhibitors in reconstituted yeast, primary screen, luminescence, uHTS | inhibition, % at 10 µM | Yeast reconstituted NLRP3/ASC/caspase-1, beta-gal luminescence, 24 h | 330,000 compounds, 0.39% hits;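 active = inhibition of 50% or more; inactive = inhibition below 50%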;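 also: plate controls were induced DMSO wells for no effect and uninduced yeast grown without galactose for full effect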
PfHsp90 yeast 2 = growth inhibition of PfHsp90-expressing yeast, primary screen, antimalarial PfHsp90 inhibitor project, S. cerevisiae, BacTiter-Glo luminescence, single point, set 2 | BacTiter-Glo ATP, 48 h; yeast lacking PDR1 and PDR3 efflux regulators | inhibition, % at 9.4 µM | AID 504621, 2011 | 310,000 compounds, 0.32% hits;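 active = every replicate shows inhibition above about 80%, whatever the replicate mean, limit read from the data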;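 also: 0% = DMSO neutral controls and 100% = 20 µM radicicol positive controls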
tim10-1 conf = growth inhibitors of tim10-1 mutant yeast, confirmation, single concentration, luminescence, S. cerevisiae | inhibition, % at 20 µM | S. cerevisiae tim10-1 ts strain growth, BacTiter-Glo, 24 h | 7,400 compounds, 56% hits | shares compounds with tim10-1 inh | AID 463213, 2010;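 active = inhibition of yeast growth at or above a set limit in either of two repeat tests at 20 µM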;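 also: tim10-1 mutant grown at permissive 25 °C to find synthetic lethal compounds; 0% = DMSO yeast wells and 100% = medium wells without yeast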
* = called active by the depositor; nt = no result given. An excerpt weighted towards active compounds, which were near 4.6% of everything screened.

SMILES	TIM10 inh	SKKanGAS inh	tim10-1 inh	tim23-1 inh	NLRP3 yeast inh	PfHsp90 yeast 2	tim10-1 conf
CC(C(=O)Nc1cccnc1)C1Sc2ccccc2NC1=O (configuration not stated)	1	5	8	-1	-7	15	nt
CC(C)NC(=O)c1cc(-c2ccco2)nn1-c1ccc(Cl)cc1	-1	0	44*	37	4	-12	22
N#C/C(=C\c1cccnc1)c1nc2c(s1)CCCC2	20	3	43*	13	41	-10	32*
O=C(COc1ccccc1[N+](=O)[O-])Nc1ccc2c(c1)OCO2	17	-7	19	9	39	nt	nt
Cc1nc2ccccc2n1CCOc1ccccc1	5	2	11	11	28	-2	nt
Cc1oc(-c2ccccc2F)nc1CSCC(=O)NC1CCC(C)CC1 (configuration not stated)	6	15	40*	28	12	47	-7
COc1ccc(C(c2c(C)[nH]n(C(N)=S)c2=O)C(C#N)C#N)cc1 (configuration not stated)	18	nt	44*	47	18	-12	24
CCSc1ncc(CO)c(N)n1	-10	-2	6	-11	-6	18	nt
CCOCCCNC(=O)C(c1ccc(OC)cc1)N(Cc1cccs1)C(=O)c1ccccn1 (configuration not stated)	15	nt	28	17	8	-3	nt
O=C(c1sc2ccccc2c1Cl)N1CCN(c2ccccc2F)CC1	3	0	42*	30	8	9	28
S=C(Nc1cccnc1)NC1CCCCCCC1	32	1	50*	33	8	38	45*
O=S1c2ccccc2Oc2ccccc21	nt	nt	nt	nt	nt	32	nt
Cc1c(C(=O)N2CCN(c3ccc(C(F)(F)F)cn3)CC2)oc2ccccc12	26	22	41*	33	16	-16	37*
COc1ccccc1C(=O)Nc1cc(C)on1	-3	-3	2	10	25	0	nt
CC1CCCCC1NC(=O)NC(=O)CCl (configuration not stated)	15	-10	46*	41	-33	-6	31
Cc1ccccc1-c1nc(CS(=O)(=O)CC(=O)NC2CCCCC2C)c(C)o1 (configuration not stated)	14	-6	41*	15	20	-1	-2
CCc1c(C)[nH]c2ccc(OC)cc2c1=S	16	nt	46*	24	15	2	36*
C/C(=C/C(=O)O)C(=O)Nc1cccc(C(F)(F)F)c1	6	-16	15	21	10	5	nt
COc1cccc(NC(=S)N/N=C2\CC3CCC2(C)C3(C)C)c1 (configuration not stated)	36	28	41*	17	17	-137	31*
CC(=O)Nc1nc(-c2ccccc2)nc(-c2ccccc2OC(C)=O)n1	29	-1	48*	39	12	-20	16
O=C(Nc1ccccc1F)c1ccc2c(c1)CCN2S(=O)(=O)c1ccccc1	23	0	40*	36	1	5	16
N/C(=N\OC(=O)c1cccc(Cl)c1)c1ccncc1	20	-12	42*	22	2	3	30*
O=C(COC(=O)c1cccnc1Cl)NCCc1ccc(F)cc1	0	nt	0	12	22	nt	nt
CN(C)S(=O)(=O)c1cccc(C(=O)N=C2N=C3C=CC(Cl)=CN3Cc3ccccc32)c1	5	5	-13	14	17	0	nt
COc1ccc(-c2nc(N3CCN(C)CC3)sc2-c2ccc(OC)cc2)cc1	24	0	30	39	35	-7	nt
SMILES	TIM10 inh	SKKanGAS inh	tim10-1 inh	tim23-1 inh	NLRP3 yeast inh	PfHsp90 yeast 2	tim10-1 conf
CCOC(=O)[C@@H]1[C@H]2COc3cc(OC)ccc3[C@H]2N2C(=O)N(c3ccc(C)cc3)C(=O)[C@@]12C	12	16	28	17	-4	-13	nt
Oc1cccc(NC(=S)N=Nc2c(O)[nH]c3ccccc23)c1	8	20	2	17	20	-11	nt
COc1ccc(C(=O)NCC2OCCc3ccccc32)c(O)c1 (configuration not stated)	33	-2	45*	35	33	15	23
Cc1ccc(Nc2c(-c3ccco3)nc3nc(C)cc(C)n23)cc1	17	10	41*	10	17	23	14
O=C(C[C@H]1C/C=C\CC[C@H](Cc2ccc(F)cc2)C(=O)OC[C@@H](Cc2c[nH]c3ccccc23)NC1=O)NCCO	-2	nt	2	6	22	-14	nt
CC(NC(=O)c1cc(-c2ccccn2)nc2ccc(Cl)cc12)C1CCCO1 (configuration not stated)	6	3	16	34	8	-2	nt
O=C(/C=C/c1cccc(F)c1)N1CCN(c2ccccn2)CC1	2	2	7	15	22	-7	nt
Cc1ccc(CNC(=O)Cc2csc(Nc3nc(=S)[nH]c4ccccc34)n2)cc1	4	3	40	4	25	nt	26
Fc1ccc(F)c(NC(=S)NCCc2ccccc2)c1	35	10	46*	28	36	-27	28
CCOc1ccccc1CNC(=O)c1c([N+](=O)[O-])c(C)nn1C	14	-4	2	6	-8	11	nt
O=C(O)C(NS(=O)(=O)c1ccc(F)cc1)c1ccccc1 (configuration not stated)	-1	5	16	12	5	9	nt
COC(=O)c1ccc(NC(=O)CN2CCN(S(=O)(=O)c3ccc(Br)cc3)CC2)cc1	15	45	46*	34	7	-2	36*
CC1CCN(C(=O)c2ccc3c(Cl)c4c(nc3c2)CCCC4)CC1	8	-5	47*	40	8	15	40*
CC(C)c1ccc(-c2cc(C(=O)N3N=C(C(F)F)CC3(O)C(F)F)c3ccccc3n2)cc1 (configuration not stated)	25	90*	41*	37	14	111*	27
Cc1nc(SCC(=O)NCCN2C(=O)CSC2=O)nc(C)c1C	-12	nt	-19	-12	9	nt	nt
Cc1ccc(C(=O)/C=C/c2ccc(F)cc2)o1	12	3	12	18	2	8	nt
O=C(NNC(=O)c1cccnc1SCc1cccc([N+](=O)[O-])c1)c1ccc(F)cc1	-6	-4	16	2	2	11	nt
